Drawing on PubChem BioAssay (EPA / NIEHS), this text covers outcome for 34 molecules.

Results filed as inconclusive are left out. The source made the active and inactive calls. Rule for the calls: active = hit-call score of the fitted dose curve at least 0.9, where 1 is the maximum; inconclusive = response in the unintended direction; inactive = score below 0.9.

The nature of this test: CLD_ACTIN_6hr: CellzDirect (CLD) Gene Expression Assay for Baseline Control (Actin) at 6 hours (AID 2283676).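 Note: active means increased actin mRNA relative to DMSO vehicle.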 The procedure: CLD_6hr is a cell-based, multiplexed-readout assay that uses hepatocyte, a human liver primary cell, with measurements taken at 6 hours after chemical dosing in a 96-well plate.CLD_ACTIN_6hr is one of 16 assay component(s) measured or calculated from the CLD_6hr assay. It is designed to make measurements of mRNA induction, a form of inducible reporter, as detected with chemiluminescence signals by Quantitative Nuclease Protection Assay (qNPA) technology.Data from the assay component CLD_ACTIN_6hr was analyzed at the endpoint, CLD_ACTIN_6hr, in the positive analysis fitting direction relative to DMSO as the negative control and baseline of activity. Using a type of inducible reporter, gain-of-signal activity can be used to understand changes in the reporter gene as they relate to the gene ACTA1. Furthermore, this assay endpoint can be referred to as a secondary readout, because this assay has produced multiple assay endpoints where this one serves a background control function. To generalize the intended target to other relatable targets, this assay endpoint is annotated to the background measurement intended target family, where subfamily is baseline control.
Human hepatocyte cultures were treated daily for two consecutive days with fresh dosing solutions containing appropriate concentrations of the 320 ToxCast chemicals (chemical identities were blinded to CellzDirect and other ToxCast collaborators), vehicle control (0.2% DMSO), and positive control inducers as summarized in Table 1. Due to the large number of treatment groups and chemicals examined, the ToxCast chemicals were divided into two groups (spanning two independent cultures of hepatocytes from separate donor preparations (Hu778: ToxCast plates 1 and 2; Hu776: ToxCast plates 3 and 4). Each preparation of human hepatocyte cultures was treated with respective vehicle control, medium only control, set of six positive controls/reference chemicals for the five hepatic receptor pathways, and a subset of eight of the ToxCast chemicals (indoxacarb, pyrithiobac-sodium, norflurazon, cyhalofop-butyl, methomyl, thiram, acetochlor, and propiconazole). These replicate data, coupled with internal replicates designed within the blinded ToxCast chemical library, provided additional data to evaluate interindividual differences between hepatocyte preparations and their potential impact on chemical profiles.Cell morphology and integrity were evaluated using phase-contrast microscopy as an indicator of hepatocyte cell health (Tyson & Green, 1987). Cultures for each treatment group (i.e., media, vehicle [0.2% DMSO], positive control inducers [multiple concentrations], and the ToxCast chemicals [multiple concentrations]) were observed and cell morphology was assessed relative to vehicle control cultures at each harvest time point (0, 6, 24, or 48 h). […] Images were evaluated at the conclusion of the study to assess changes in cell integrity and account for the effects of chemical exposure on uncharacteristic changes in concentration-dependent gene expression profiles. The results from these determinations of apparent cytotoxicity were annotated (yes/no) alongside the corresponding qNPA data for reference.At the conclusion of each treatment period, hepatocyte cultures (96-well) were washed with 1 volume of HBSS, lysed by addition of 25 ul ArrayPlate lysis buffer (HTG, Tucson, AZ), and 70 ul/well of Denaturation Oil, denatured by incubation at 95C for 10 min, and frozen at approximately -70C until analysis by nuclease protection assay (qNPA) (Roberts et al., 2007). For qNPA analysis, cell lysates were thawed at 50C for approximately 30 min, qNPA probes were added, and samples were incubated at 95C for 10 min to begin the detection process by denaturing the target RNA, dissociating the duplexes and secondary structure hybridization. At the conclusion of the hybridization period, S1 nuclease reagent was added to each sample to digest all nonprotected nucleotides at 50C for 60-90 min. […]
For `CCNc1nc(Cl)nc(NCC)n1`, the outcome was inactive.

As for `Cc1c(F)c(F)c(COC(=O)C2C(/C=C(\Cl)C(F)(F)F)C2(C)C)c(F)c1F` (centres undefined), the call was inactive.

For `CO/C=C(/C(=O)OC)c1ccccc1Oc1cc(Oc2ccccc2C#N)ncn1`, the molecule was called inactive. Next, `O=C(O)c1nc(Cl)ccc1Cl`: “inactive”; `COC(=O)C(C)Oc1ccc(Oc2ccc(Cl)cc2Cl)cc1` (centres undefined): “inactive”. Next, `OC(c1ccc(Cl)cc1)(c1cncnc1)c1ccccc1Cl` (centres undefined): “inactive”. `C=CCC1=C(C)C(OC(=O)C2C(C=C(C)C)C2(C)C)CC1=O` (centres undefined): the call was inactive. Turning to `CC(Oc1ccc(Cl)cc1Cl)C(=O)O` (centres undefined), the call was inactive.

`CCCC1COC(Cn2cncn2)(c2ccc(Cl)cc2Cl)O1` (centres undefined): the result was inactive.

For `CNC(=O)ON=CC(C)(C)SC`, the outcome was inactive. With `COP(N)(=O)SC` (centres undefined), the molecule was called inactive. Next, `CN(C)C(=S)SSC(=S)N(C)C`: “inactive”; `CCCCNC(=O)n1c(NC(=O)OC)nc2ccccc21`: “inactive”. Next, `CC(C)(C)c1ccc(CSc2cnn(C(C)(C)C)c(=O)c2Cl)cc1`: “inactive”; `COP(=S)(OC)Oc1nc(Cl)c(Cl)cc1Cl`: “inactive”; `CCc1nn(C)c(C(=O)NCc2ccc(C(C)(C)C)cc2)c1Cl`: “inactive”. With `N#Cc1cc(Br)c(O)c(Br)c1`, the molecule was classed as inactive. The same measure for `CCON=C(CC)C1=C(O)CC(c2c(C)cc(C)cc2C)CC1=O` (centres undefined): “inactive”; for `C#CCOS(=O)OC1CCCCC1Oc1ccc(C(C)(C)C)cc1` (centres undefined): “inactive”.

For the molecule `COc1nc(C)nc(NC(=O)NS(=O)(=O)c2ccccc2Cl)n1`, the molecule was called inactive. The same measure for `COC(=O)C=C(C)OP(=O)(OC)OC`: “inactive”; for `O=C(Nc1ccccc1)Nc1ccnc(Cl)c1`: “inactive”. Regarding `COc1nc(NC(C)C)nc(NC(C)C)n1`, the molecule was called inactive.

Take `CCCCOC(=O)c1ccccc1C(=O)OCCCC`: the molecule was classed as inactive. The same measure for `Cc1cc(Cl)ccc1OCC(=O)O`: “inactive”; for `C=CC1(C)OC(=O)N(c2cc(Cl)cc(Cl)c2)C1=O` (centres undefined): “inactive”; for `COC(=O)c1ccccc1C(=O)OC`: “inactive”. The same measure for `CC1COC(Cn2cncn2)(c2ccc(Oc3ccc(Cl)cc3)cc2Cl)O1` (centres undefined): “inactive”; for `CC(C)C1(C)N=C(c2nc3ccccc3cc2C(=O)O)NC1=O` (centres undefined): “inactive”; for `COc1nc(C)nc(NC(=O)NS(=O)(=O)c2ccccc2CCC(F)(F)F)n1`: “inactive”. Next, `COc1cnc(OC)n2nc(NS(=O)(=O)c3c(OCC(F)F)cccc3C(F)(F)F)nc12`: “inactive”; `CS/C(C)=N/OC(=O)N(C)SN(C)C(=O)O/N=C(\C)SC`: “inactive”. In the case of `CC(C)Oc1cc(-n2nc(C(C)(C)C)oc2=O)c(Cl)cc1Cl`, the molecule was classed as inactive. The same measure for `Cc1ccc(-c2c(Cl)nc(C#N)n2S(=O)(=O)N(C)C)cc1`: “inactive”.
